# Screening results from PubChem.
# The list is not random: actives were taken first. Their share in the collection is about 3.6%.
# Bead autofluor: flagged as autofluorescent in microsphere protease counterscreen. AID 624483. fluorescence intensity (test concentration not listed). compound autofluorescence counterscreen, microsphere flow cytometry; hits give high values. hit rate 3.1% among 360,000; in the data active = fluorescence intensity above about 16000; inconclusive = no clear call, values can overlap the other calls
# Anthrax LF inh2: anthrax lethal factor protease inhibition; multiplex microsphere protease cleavage assay, LF; inhibition, % at 10 µM; hit rate 0.12% among 360,000; AID 588501; note: plate controls were buffer without enzyme for full effect and enzyme alone for no effect
# BoNT A protease: BoNT A light chain protease inhibition; AID 588499; hit rate 0.17% among 360,000; inhibition, % at 10 µM; multiplex microsphere protease substrate cleavage, flow cytometry; note: plate controls were buffer without enzyme for full effect and enzyme alone for no effect
# BoNT F protease: inhibitors of Botulinum neurotoxin F light chain protease | AID 588497 | inhibition, % at 10 µM | hit rate 0.22% among 360,000 | Multiplex microsphere protease cleavage assay, flow cytometry; in the data active = inhibition above about 35%, passing the limit was not always enough; inconclusive = no clear call, values can overlap the other calls; note: plate controls were buffer without enzyme for full effect and enzyme alone for no effect
# MazF activator: increases E. coli MazEF RNase cleavage of RNA. AID 504720. P0AE70. FAM/BHQ RNA-DNA oligo cleavage fluorescence, 5 h. activation, % at 20 µM. hit rate 0.32% among 350,000; in the data active = activation above about 50%
# Target sequence (P0AE70 whole entry, looked up): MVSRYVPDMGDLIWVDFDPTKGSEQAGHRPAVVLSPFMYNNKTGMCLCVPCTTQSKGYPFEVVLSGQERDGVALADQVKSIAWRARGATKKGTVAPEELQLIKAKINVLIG
# The depositor's hits bear a star; ? = inconclusive; / = no result given; + = active, no number. Cut-off read from the data, not from the text of the source, unless noted: active = inhibition above about 30%; inconclusive = no clear call, values can overlap the other calls; inactive = below that.
SMILES,Bead autofluor,Anthrax LF inh2,BoNT A protease,BoNT F protease,MazF activator
Cc1ccccc1S(=O)Cc1ccc(C(=O)NCCN2CCOCC2)o1 (centres undefined),5240,-4,0,2,-1
Cc1c(Cl)cccc1NC(=O)CCC(=O)NNC(=O)c1ccccc1Cl,17035*,0,?,-4,-1
O=C(Oc1c(CN2CCOCC2)cc(Cl)c2cccnc12)c1ccccc1Cl,4442,-1,-3,-1,-2
O=C(O)CNS(=O)(=O)c1ccc(F)cc1,21439*,1,0,0,12
Cn1c2ccc(F)cc2c2ncn(Cc3ccco3)c(=O)c21,23973*,-2,-2,-7,2
CC(C)c1ccc(C(=O)NC(=S)Nc2ccc3[nH]c(=O)[nH]c3c2)cc1,3463,-2,-1,8,0
Cc1ccc2[nH]c(=O)c(C(c3nnnn3CC3CCCO3)N3CCOCC3)cc2c1 (centres undefined),?,-1,1,5,2
COc1ccc(NC(=O)CN(c2ccc(C)cc2)S(=O)(=O)c2c(C)nn(C)c2C)cc1OC,22939*,-4,0,2,0
CC(NC(=O)c1cccs1)c1ccc2c(c1)OCO2 (centres undefined),20040*,-1,0,-1,1
CC(=O)c1cccc(N(CC(=O)NC2CCCCC2)C(=O)CCC(=O)Nc2nc(C)cs2)c1,3912,-8,-1,15,3
CC(=O)N/C(=C\c1ccccc1)C(=O)OC(C)C(=O)Nc1ccccc1F (centres undefined),5568,1,0,-4,0
Cc1nc(CCNC(=O)C2CCC(=O)N(CCc3cccc(F)c3)C2)sc1C (centres undefined),6170,-7,-1,-8,8
Nc1nnc(CC(=O)N/N=C/c2ccc(-c3ccc(F)cc3)o2)s1,4152,?,4,38*,4
O=C(NC1CCCCC1)c1cccc2c1C(=O)c1ccc(N3CCCC3)cc1S2(=O)=O,4029,-2,2,5,-221
Cc1cccc(NC(=O)c2cccc(N3C(=O)C4C5CCC(C5)C4C3=O)c2)c1C (centres undefined),18603*,-9,?,8,7
O=C(COC(=O)CCNS(=O)(=O)c1ccccc1)NC1CC1,3126,-5,0,10,3
COc1ccc(NC(=O)c2sc3nc(-c4cccnc4)ccc3c2N)cc1OC,3472,-10,-2,?,+
Cc1ccc(CNCC(O)(c2ccc(F)cc2)c2ccc(F)cc2)cc1,22638*,-8,?,-13,-2
CCOC(=O)N1CCN(C(=O)CSCc2nc(-c3ccccc3C)oc2C)CC1,16597*,-4,-1,-3,-2
CCC(Sc1nc2ccsc2c(=O)n1Cc1ccc(C(=O)O)cc1)C(=O)Nc1ccc(C)c(Cl)c1 (centres undefined),5360,-1,1,0,-2
Cc1cc(C)cc(NS(=O)(=O)c2ccc3oc(=O)ccc3c2)c1,23250*,0,0,-1,-10
CCc1nc(Nc2ccccc2)c2oc3ccccc3c2n1,19756*,-2,?,3,3
Fc1ccccc1Nc1ncnc2c1nnn2Cc1ccccc1,3623,1,-2,4,-4
Cc1ccc(C)c(NC(=O)c2nnn(Cc3ccccc3)c2N)c1,4939,-1,0,-8,-5
Cc1cc(=O)[nH]c(N2CCN(Cc3ccccc3)CC2)n1,10349,-1,-1,-8,-2
SMILES,Bead autofluor,Anthrax LF inh2,BoNT A protease,BoNT F protease,MazF activator
C=C(C)COc1ccc2oc(C)c(C(=O)OCCOC)c2c1,24480*,-4,?,-4,-1
COc1ccc(C(=O)N/N=C\c2coc3ccc(C)cc3c2=O)cc1,?,-1,0,-1,75*
O=c1oc(/C=C/c2ccccc2)nc2sc3c(c12)CCC3,4755,1,0,-8,324*
Cc1cc(C)n(Cc2ccc(NC(=O)c3nn(C)cc3[N+](=O)[O-])cc2)n1,22583*,-11,2,1,0
CCOC(=O)/C(C#N)=C/c1cc2ccccc2nc1N1CCCCC1,2550,12,31*,10,-215
O=C(NCCc1ccc(Cl)cc1)C1CCC(=O)N1Cc1ccccc1Cl (centres undefined),22400*,-6,1,1,0
O=C(CCN1C(=O)c2ccccc2C1=O)Nc1cccc(S(=O)(=O)N2CCCCC2)c1,?,-21,1,0,-1
COc1cc(CNn2nnnc2N)cc(Br)c1OCc1c(Cl)cccc1Cl,23392*,-1,?,-6,-4
COc1cccc(/C=C2\N=C(C3CCCCC3)OC2=O)c1OC,4068,-4,0,-2,9
O=CN(/C=C1\Sc2ccccc2C1=O)Cc1ccccc1,22692*,1,2,3,-22
O=C(CCN1CCN(Cc2ccccc2)CC1)NNC(=O)Nc1cccc([N+](=O)[O-])c1,5789,-7,-5,-14,2
CCOC(=O)CCc1c(C)c2ccc(OC(C)C(=O)OCC)c(C)c2oc1=O (centres undefined),20895*,0,2,2,-6
CCNC(=S)NNC(=O)c1cccnc1,6606,-3,-1,-17,10
S=C(Nc1ccc(Cl)cc1)N1CCN(C2CCCCC2)CC1,21880*,0,1,0,-4
N#CC1=C(N)N2C(=C(C#N)C13CCCCC3)SC1CCCCC12O (centres undefined),22232*,-2,-1,0,3
Nc1c(C(=O)C2CC2)sc2nc(-c3cccs3)cc(C(F)(F)F)c12,4416,16,20,14,+
CSc1ccccc1C(=O)C1CCCN(C(=O)c2cccc(Cn3cccn3)c2)C1 (centres undefined),3852,2,0,-4,2
CCOC(=O)C1=C(C)NC2=C(C(=O)C(C(=O)OC)C(C)C2)C1c1ccc(OC)c(O)c1 (centres undefined),23122*,-3,?,0,1
COCCNC(=O)Cc1c(C)c2c(cc(C)c3c(C(C)(C)C)coc32)oc1=O,2937,3,-1,8,5
CC(C)c1ccc([N+](=O)[O-])cc1S(=O)(=O)N1CCN(C)CC1,3086,14,-2,?,-5
CCOC(=O)Nc1ccc(S(=O)(=O)Nc2nccc(C)n2)cc1,?,?,?,?,2
O=C(O)c1cccc(N2C(=O)/C(=C/c3ccc(SCc4ccc(Cl)cc4)o3)SC2=S)c1,4497,6,12,1,574*
COc1ccccc1NC(=O)C(C)Sc1nccn1C (centres undefined),3002,1,1,8,2
Cn1nnnc1SCCNCc1ccccc1F,22828*,-1,-2,-6,5
COC(=O)CC1=C(C(=O)OC)C2(C(=O)Nc3c(C)cccc32)C(C#N)=C(N)O1 (centres undefined),20727*,-16,?,2,-4
O=C(COC(=O)c1n[nH]c(=O)c2ccccc12)NC1CCCCC1,?,-3,-1,-8,2
Cc1cc(=O)oc2cc(O[C@@H]3O[C@H](CO)[C@@H](O)[C@H](O)[C@H]3O)ccc12,3529,-10,0,-9,3
